Drawing on a collection of fitness landscapes (doi:10.1126/science.1257360), this text covers enrichment ratio for 153 variants.

B1: PhoQ; a variant is named by its letters at X, in order, P23837 (parent)
chain: MKKLLRLFFPLSLRVRFLLATAAVVLVLSLAYGMVALIGYSVSFDKTTFRLLRGESNLFYTLAKWENNKLHVELPENIDKQSPTMTLIYDENGQLLWAQRDVPWLMKMIQPDWLKSNGFHEIEADVNDTSLLLSGDHSIQQQLQEVREDDDDAEMTHSVAVNVYPATSRMPKLTIVVVDTIPVELKSSYMVWSWFIYVLSANLLLVIPLLWVAAWWSLRPIEALAKEVRELEEHNRELLNPATTRELTSLVRNLNRLLKSERERYDKYRTTLTDLTHSLKTPLXXLQXXLRSLRSEKMSVSDAEPVMLEQISRISQQIGYYLHRASMRGGTLLSRELHPVAPLLDNLTSALNKVYQRKGVNISLDISPEISFVGEQNDFVEVMGNVLDNACKYCLEFVEISARQTDEHLYIVVEDDGPGIPLSKREVIFDRGQRVDTLRPGQGVGLAVAREITEQYEGKIVAGESMLGGARMEVIFGRQHSAPKDE

In all, about 140,000 sequences were measured (“enrichment ratio after two sorts for PhoP signalling”: median about 0, highest 2% from about 11 on). The list comes from a sample in which the highest values are over-represented; it also holds similar and randomly drawn sequences.

The variants in this assay derive from B1. The assay can be described thus: enrichment ratio after two sorts for PhoP signalling (ratio (wild type AVST 3.29)); higher = more functional. To be noted: with PhoP (E. coli).
On to VFWT, for which the enrichment ratio was at most 0.25.
Consider GYSM, for which the enrichment ratio is at most 0.25.
As for GQSM, the figure is 20.5; as for FVSM, at most 0.25; as for MASM, 16.9.
As to MESM, the enrichment ratio was determined as 19.
On to MQSM, for which the enrichment ratio stood at 8.88.
As for MVTM, the enrichment ratio is 3.98.
As for FQSM, the enrichment ratio was at most 0.25.
Turning to MVHF, the enrichment ratio was 0.626.
As for MRSM, the figure is at most 0.25; as for GVSM, 0.841; as for MVSM, 12.3.
Turning to LDIM, the enrichment ratio is at most 0.25.
Turning to MSCN, the enrichment ratio was 1.97.
For THNV, the enrichment ratio was at most 0.25.
ILTF: the enrichment ratio was determined as 0.323.
In the case of GVMY, the enrichment ratio is at most 0.25.
As for KDHR, the enrichment ratio is at most 0.25.
With QESF, the enrichment ratio was at most 0.25.
Consider GSQM, for which the enrichment ratio is at most 0.25.
Take NESM: the enrichment ratio was at most 0.25.
As to GSSM, the enrichment ratio worked out at 11.2.
Regarding NESF, the enrichment ratio was at most 0.25.
The same measure for GESF: 0.55; for GESM: 17.3; for QESM: 5.67.
As for TESF, the figure is 11.5.
As for TESM, the figure is 30.
Take GSSF: the enrichment ratio was 0.449.
GEHF: the enrichment ratio is at most 0.25.
As for TLHH, the enrichment ratio is at most 0.25.
For the variant FQMV, the enrichment ratio was found to be 0.463.
With MHQA, the enrichment ratio was at most 0.25.
Turning to NHWK, the enrichment ratio is at most 0.25.
As to ITGV, the enrichment ratio was at most 0.25.
Turning to KASM, the enrichment ratio was at most 0.25.
As for TASM, the figure is 13.4; as for NASM, at most 0.25.
Take AEWF: the enrichment ratio is at most 0.25.
For the variant WRRW, the enrichment ratio is at most 0.25.
As for AKND, the figure is at most 0.25.
For the variant SHND, the enrichment ratio is at most 0.25.
As to THND, the enrichment ratio is 29.6.
As for NHND, the enrichment ratio is at most 0.25.
In the case of TKND, the enrichment ratio came to 12.6.
On to MKND, for which the enrichment ratio is at most 0.25.
For DRLD, the enrichment ratio was at most 0.25.
For HSGG, the enrichment ratio was at most 0.25.
FKNI: the enrichment ratio was at most 0.25.
As for NEDI, the figure is at most 0.25; as for NKAR, at most 0.25; as for FVHD, at most 0.25.
For the variant WDYC, the enrichment ratio was at most 0.25.
For AKTE, the enrichment ratio is at most 0.25.
For AMCE, the enrichment ratio amounted to 67.3.
As for AMCS, the figure is 5.27; as for AMPE, at most 0.25; as for AITE, at most 0.25.
As for AMCK, the figure is at most 0.25; as for AMCL, 15.7.
As for AMNL, the enrichment ratio amounted to 3.05.
The same measure for AMIE: at most 0.25.
Regarding NMCL, the enrichment ratio was at most 0.25.
On to AMCI, for which the enrichment ratio was found to be 14.1.
On to AMTE, for which the enrichment ratio came to 15.1.
For the variant PGVP, the enrichment ratio is at most 0.25.
The same measure for HSSS: at most 0.25; for DNCF: at most 0.25; for HRPL: at most 0.25.
For the variant NSCR, the enrichment ratio was at most 0.25.
As for ILKS, the figure is at most 0.25; as for APIM, at most 0.25; as for QGSM, 9.07.
In the case of AMCA, the enrichment ratio worked out at 19.4.
On to AMPI, for which the enrichment ratio is 0.985.
On to AMPA, for which the enrichment ratio is at most 0.25.
As for MMHC, the figure is at most 0.25; as for NQIQ, at most 0.25.
Consider GDNT, for which the enrichment ratio was at most 0.25.
Turning to GDIQ, the enrichment ratio was 17.5.
On to GDHP, for which the enrichment ratio came out at 1.16.
In the case of GNIQ, the enrichment ratio came out at 9.19.
For GDLT, the enrichment ratio was at most 0.25.
Consider GDHQ, for which the enrichment ratio was at most 0.25.
The same measure for GDIT: 14.
With GQIQ, the enrichment ratio was 14.9.
With VNKQ, the enrichment ratio is at most 0.25.
In the case of GRCH, the enrichment ratio was at most 0.25.
As for YDLC, the figure is at most 0.25; as for IFMM, at most 0.25; as for SGFM, 5.94.
On to SGLM, for which the enrichment ratio turned out to be 17.9.
HRLM: the enrichment ratio is at most 0.25.
The same measure for CFLM: at most 0.25.
For the variant TGLM, the enrichment ratio amounted to 26.9.
As for RGLM, the enrichment ratio was at most 0.25.
Take HFLM: the enrichment ratio is at most 0.25.
As for AGLM, the enrichment ratio was 6.12.
In the case of HGLM, the enrichment ratio is 16.4.
Take GGLM: the enrichment ratio was 2.85.
On to NGLM, for which the enrichment ratio turned out to be 13.2.
As for SGFA, the figure is at most 0.25; as for RWIP, at most 0.25.
As for VHKL, the figure is at most 0.25.
With MHLQ, the enrichment ratio was at most 0.25.
With DMYA, the enrichment ratio is at most 0.25.
On to SEHG, for which the enrichment ratio is at most 0.25.
The same measure for VTGQ: at most 0.25; for YERP: at most 0.25; for RWVH: at most 0.25.
With EIKR, the enrichment ratio is at most 0.25.
With WPFI, the enrichment ratio was at most 0.25.
For the variant MTAY, the enrichment ratio is 4.94.
As for IGFA, the figure is at most 0.25; as for IGLA, at most 0.25.
With IGLM, the enrichment ratio is 14.
On to QFWE, for which the enrichment ratio is at most 0.25.
Take ANHE: the enrichment ratio was at most 0.25.
Regarding ANHV, the enrichment ratio is at most 0.25.
As for ANPI, the enrichment ratio is at most 0.25.
Turning to ANIE, the enrichment ratio is at most 0.25.
On to AGII, for which the enrichment ratio was found to be 33.2.
Take AGID: the enrichment ratio was at most 0.25.
Consider ANCA, for which the enrichment ratio came to 44.6.
Turning to TGII, the enrichment ratio was at most 0.25.
In the case of ADSE, the enrichment ratio was at most 0.25.
As for AKSE, the enrichment ratio was at most 0.25.
For the variant ANSE, the enrichment ratio was 11.5.
For ANCE, the enrichment ratio was 56.
As for LPYL, the enrichment ratio was at most 0.25.
Regarding MLTL, the enrichment ratio worked out at 8.8.
YPKQ: the enrichment ratio is at most 0.25.
For RNCE, the enrichment ratio is at most 0.25.
For the variant IICI, the enrichment ratio was at most 0.25.
As to MPFW, the enrichment ratio is at most 0.25.
With LFPW, the enrichment ratio was at most 0.25.
For the variant RNAC, the enrichment ratio was at most 0.25.
NMMW: the enrichment ratio was at most 0.25.
Regarding QIFK, the enrichment ratio is at most 0.25.
In the case of QINA, the enrichment ratio was at most 0.25.
On to QQLA, for which the enrichment ratio was at most 0.25.
With PAGS, the enrichment ratio was at most 0.25.
AHLC: the enrichment ratio was at most 0.25.
In the case of AIMV, the enrichment ratio came out at 5.05.
ANHF: the enrichment ratio is at most 0.25.
Regarding ANFA, the enrichment ratio is at most 0.25.
As to ADLH, the enrichment ratio came to 5.09.
In the case of GNLH, the enrichment ratio stood at 1.09.
As for ANCI, the enrichment ratio was determined as 19.9.
On to LNLC, for which the enrichment ratio was at most 0.25.
For the variant ANLC, the enrichment ratio was found to be 22.4.
For the variant ADMV, the enrichment ratio worked out at 35.3.
